Experimental data from PubChem BioAssay (EPA / NIEHS).
Several values for one entry are separate records, joined by “and”; a condition that tells them apart may be missing. Equal values may be shown once. Records with an inconclusive call do not appear. Some compounds were tested as several samples or in several runs, with calls that do not always agree. Activity calls are given as the source filed them. Rule for the calls: active = hit-call score of the fitted dose curve at least 0.9, where 1 is the maximum; inconclusive = response in the unintended direction; inactive = score below 0.9.

Tests used:
[1] = target: rat Constitutive Nitric Oxide Synthase (CNOS), Nos1 (gene 24598) (UniProt P29476); experiment: NVS_ENZ_rCNOS: NovaScreen (NVS) Enzymatic Assay for rat Constitutive Nitric Oxide Synthase (CNOS) (AID 2283236)
Sequence of rat Constitutive Nitric Oxide Synthase (CNOS), Nos1 (gene 24598) (P29476 whole entry, looked up): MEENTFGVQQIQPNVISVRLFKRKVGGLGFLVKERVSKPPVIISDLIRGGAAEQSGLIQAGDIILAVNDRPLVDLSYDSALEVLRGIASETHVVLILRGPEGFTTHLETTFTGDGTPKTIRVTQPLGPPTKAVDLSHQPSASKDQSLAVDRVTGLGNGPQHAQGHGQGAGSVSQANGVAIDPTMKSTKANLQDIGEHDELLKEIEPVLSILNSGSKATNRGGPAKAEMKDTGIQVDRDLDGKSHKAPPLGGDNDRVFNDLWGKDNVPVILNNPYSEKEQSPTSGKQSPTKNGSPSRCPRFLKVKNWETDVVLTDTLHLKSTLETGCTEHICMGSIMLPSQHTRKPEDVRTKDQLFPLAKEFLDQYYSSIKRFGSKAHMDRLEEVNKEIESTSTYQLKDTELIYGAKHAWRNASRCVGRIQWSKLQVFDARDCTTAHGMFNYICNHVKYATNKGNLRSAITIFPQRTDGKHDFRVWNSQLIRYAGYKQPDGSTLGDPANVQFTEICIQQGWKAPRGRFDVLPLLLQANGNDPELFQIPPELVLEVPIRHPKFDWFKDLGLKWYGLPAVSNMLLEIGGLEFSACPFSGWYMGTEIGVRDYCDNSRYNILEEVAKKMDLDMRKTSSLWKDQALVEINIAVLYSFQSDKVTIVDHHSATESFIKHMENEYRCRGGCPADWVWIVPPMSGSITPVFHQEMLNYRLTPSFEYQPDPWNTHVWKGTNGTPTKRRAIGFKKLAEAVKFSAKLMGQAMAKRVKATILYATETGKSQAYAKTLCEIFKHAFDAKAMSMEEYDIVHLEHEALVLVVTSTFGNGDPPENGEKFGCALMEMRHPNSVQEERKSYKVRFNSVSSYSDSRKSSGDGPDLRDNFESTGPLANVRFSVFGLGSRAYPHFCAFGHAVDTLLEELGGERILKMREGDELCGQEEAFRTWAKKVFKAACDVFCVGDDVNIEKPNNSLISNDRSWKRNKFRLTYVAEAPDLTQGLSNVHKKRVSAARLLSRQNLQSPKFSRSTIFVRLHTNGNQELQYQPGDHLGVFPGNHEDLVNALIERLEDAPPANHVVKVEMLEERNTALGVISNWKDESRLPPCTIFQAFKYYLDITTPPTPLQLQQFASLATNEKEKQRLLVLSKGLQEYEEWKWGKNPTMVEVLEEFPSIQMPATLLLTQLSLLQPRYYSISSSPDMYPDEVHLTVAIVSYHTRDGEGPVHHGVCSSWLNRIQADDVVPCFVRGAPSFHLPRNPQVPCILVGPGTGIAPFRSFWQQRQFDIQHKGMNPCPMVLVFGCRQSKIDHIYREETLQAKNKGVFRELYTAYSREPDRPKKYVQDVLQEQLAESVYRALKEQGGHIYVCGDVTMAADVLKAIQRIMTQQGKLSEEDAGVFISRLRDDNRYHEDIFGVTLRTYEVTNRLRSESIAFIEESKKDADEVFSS
Procedure, shortened: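 Single 25 uM duplicate screen, then concentration series to 50 uM for chemicals meeting threshold. Rat brain membrane-derived CNOS activity detected radiometrically by filtration and scintillation counting, 1 h after compound addition; DMSO as baseline.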

[2] = system: guinea pig Muscarinic, Peripheral (Mperiperal) Receptor, Non-selective Binding, gene 100379235; experiment: NVS_GPCR_gMPeripheral_NonSelective: NovaScreen (NVS) G Protein-Coupled Receptor Assay for guinea pig Muscarinic, Peripheral (Mperiperal) Receptor, Non-selective Binding (AID 2283250)
Procedure, shortened: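 Screened in duplicate at 25 uM, hits retested in concentration series to 50 uM max, using bladder membrane radioligand displacement from guinea pig. Filtration and scintillation counting 1 h post-dose, fitted relative to DMSO.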

[3] = system: rat Monoamine Oxidase, MAO-A, Peripheral (MAOAP), gene 29253; experiment: NVS_ENZ_rMAOAP: NovaScreen (NVS) Enzymatic Assay for rat Monoamine Oxidase, MAO-A, Peripheral (MAOAP) (AID 2283237)
Procedure, shortened: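 Scintillation counting tracked MAO-A activity in a cell-free rat liver mitochondrial membrane prep, read 1.17 hours after compound addition. Single-point duplicate testing at 25 uM preceded concentration-response follow-up; activity was fitted relative to DMSO.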

[4] = target: sheep Cyclooxygenase-1 (Cox1), PTGS1 (gene 443551) (UniProt P05979); experiment: NVS_ENZ_oCOX1: NovaScreen (NVS) Enzymatic Assay for sheep Cyclooxygenase-1 (Cox1) (AID 2283239);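 note: actives reduce cyclooxygenase activity so potencies are for inhibitors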
Sequence of sheep Cyclooxygenase-1 (Cox1), PTGS1 (gene 443551) (P05979 whole entry, looked up): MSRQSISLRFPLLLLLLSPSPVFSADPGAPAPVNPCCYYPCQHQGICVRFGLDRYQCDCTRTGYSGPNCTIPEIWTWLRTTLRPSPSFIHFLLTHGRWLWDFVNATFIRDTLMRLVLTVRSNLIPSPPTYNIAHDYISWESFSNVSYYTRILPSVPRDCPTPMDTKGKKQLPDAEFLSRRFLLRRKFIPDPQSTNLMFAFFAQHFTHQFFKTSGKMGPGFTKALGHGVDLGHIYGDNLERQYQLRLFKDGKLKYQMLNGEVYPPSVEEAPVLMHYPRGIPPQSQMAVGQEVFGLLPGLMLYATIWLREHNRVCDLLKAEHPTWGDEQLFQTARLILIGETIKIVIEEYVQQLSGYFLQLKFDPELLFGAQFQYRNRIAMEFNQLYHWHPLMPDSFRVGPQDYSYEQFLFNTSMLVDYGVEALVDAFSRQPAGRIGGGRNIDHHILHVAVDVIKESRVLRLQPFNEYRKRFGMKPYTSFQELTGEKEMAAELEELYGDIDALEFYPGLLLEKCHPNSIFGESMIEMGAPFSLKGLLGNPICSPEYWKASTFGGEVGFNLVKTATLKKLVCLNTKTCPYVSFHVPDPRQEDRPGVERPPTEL
Procedure, shortened: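 Colorimetric enzyme readout using sheep seminal-vesicle cyclooxygenase-1, measured 0.66 h post-dosing. Single-concentration duplicates at 25 uM first, then concentration series for actives, with DMSO as baseline and plate controls.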

[5] = target: rat Monoamine Oxidase, MAO-B, Peripheral (MAOBP), Maob (gene 25750) (UniProt P19643); experiment: NVS_ENZ_rMAOBP: NovaScreen (NVS) Enzymatic Assay for rat Monoamine Oxidase, MAO-B, Peripheral (MAOBP) (AID 2283242)
[6] = system: rat Monoamine Oxidase, MAO-A, Central (MAOAC), gene 29253; experiment: NVS_ENZ_rMAOAC: NovaScreen (NVS) Enzymatic Assay for rat Monoamine Oxidase, MAO-A, Central (MAOAC) (AID 2283243);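 note: potency refers to inhibition seen as signal drop below DMSO baseline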
Procedure, shortened: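 Scintillation read-out of MAO-A activity in rat brain lysate, 1.5 h post-dosing. Primary single-concentration screen: 25 uM, duplicate; actives re-tested in concentration series. DMSO = negative control/baseline.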

[7] = target: guinea pig Leukotriene D4 Receptor (LTD4), CYSLTR1 (gene 100135514) (UniProt Q2NNR5); experiment: NVS_GPCR_gLTD4: NovaScreen (NVS) G Protein-Coupled Receptor Assay for guinea pig Leukotriene D4 Receptor (LTD4) (AID 2283248)
Sequence of guinea pig Leukotriene D4 Receptor (LTD4), CYSLTR1 (gene 100135514) (Q2NNR5 whole entry, looked up): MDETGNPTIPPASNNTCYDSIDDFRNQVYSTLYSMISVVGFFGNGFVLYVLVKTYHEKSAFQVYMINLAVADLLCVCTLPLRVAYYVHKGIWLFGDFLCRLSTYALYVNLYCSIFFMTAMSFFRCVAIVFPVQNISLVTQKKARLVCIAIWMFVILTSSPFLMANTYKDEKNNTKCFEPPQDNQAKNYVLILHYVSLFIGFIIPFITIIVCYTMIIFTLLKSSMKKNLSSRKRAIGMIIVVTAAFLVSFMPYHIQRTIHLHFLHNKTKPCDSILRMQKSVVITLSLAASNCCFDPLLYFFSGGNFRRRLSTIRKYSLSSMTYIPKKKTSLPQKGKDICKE
Procedure, shortened: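 Guinea pig lung membrane preparation; bound radioligand measured by filter scintillation after 1 h, loss of signal versus DMSO marking displacement. Compounds tested at 25 uM in duplicate, hits retested to max 50 uM.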

[8] = target: human Serotonin, 5-Hydroxytryptamine Receptor 5A (5HT5A), HTR5A (gene 3361) (UniProt P47898); experiment: NVS_GPCR_h5HT5A: NovaScreen (NVS) G Protein-Coupled Receptor Assay for human Serotonin, 5-Hydroxytryptamine Receptor 5A (5HT5A) (AID 2283251)
Sequence of human Serotonin, 5-Hydroxytryptamine Receptor 5A (5HT5A), HTR5A (gene 3361) (P47898 whole entry, looked up): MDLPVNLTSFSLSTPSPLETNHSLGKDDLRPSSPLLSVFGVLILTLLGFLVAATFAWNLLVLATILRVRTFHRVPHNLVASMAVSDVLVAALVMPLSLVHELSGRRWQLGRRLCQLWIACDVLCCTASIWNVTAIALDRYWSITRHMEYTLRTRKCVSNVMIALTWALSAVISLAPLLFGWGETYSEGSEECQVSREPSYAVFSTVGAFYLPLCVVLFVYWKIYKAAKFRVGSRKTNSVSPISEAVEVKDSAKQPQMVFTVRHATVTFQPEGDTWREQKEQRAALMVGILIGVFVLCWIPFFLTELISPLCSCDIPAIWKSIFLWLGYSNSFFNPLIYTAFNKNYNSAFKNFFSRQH
Procedure, shortened: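 Membranes from HEK293 cells, radioligand binding read by filtration and scintillation after 1 h. Single-concentration duplicate testing at 25 uM, then concentration-response for actives; positive-direction fitting relative to DMSO.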

[9] = target: human Adenosine A1 Receptor (AdoRA1), ADORA1 (gene 134) (UniProt P30542); experiment: NVS_GPCR_hAdoRA1: NovaScreen (NVS) G Protein-Coupled Receptor Assay for human Adenosine A1 Receptor (AdoRA1) (AID 2283254)
Sequence of human Adenosine A1 Receptor (AdoRA1), ADORA1 (gene 134) (P30542 whole entry, looked up): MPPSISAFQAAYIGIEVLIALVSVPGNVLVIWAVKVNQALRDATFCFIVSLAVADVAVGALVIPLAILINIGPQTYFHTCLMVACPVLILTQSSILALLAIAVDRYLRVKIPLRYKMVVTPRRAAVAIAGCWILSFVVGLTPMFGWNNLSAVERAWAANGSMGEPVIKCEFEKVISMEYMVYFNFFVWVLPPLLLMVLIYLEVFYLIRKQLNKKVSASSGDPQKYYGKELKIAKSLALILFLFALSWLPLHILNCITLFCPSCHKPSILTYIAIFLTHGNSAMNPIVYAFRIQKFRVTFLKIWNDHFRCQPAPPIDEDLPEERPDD
Procedure, shortened: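 Radioligand binding was run on human cortical membranes, cell-free, with filter-based scintillation counting 1 h after dosing. The primary screen was duplicate at 25 uM, followed by concentration series. Signal loss versus DMSO was fitted positive-direction.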

[10] = target: human Serotonin, 5-Hydroxytryptamine Receptor 7 (5HT7), HTR7 (gene 3363) (UniProt P34969); experiment: NVS_GPCR_h5HT7: NovaScreen (NVS) G Protein-Coupled Receptor Assay for human Serotonin, 5-Hydroxytryptamine Receptor 7 (5HT7) (AID 2283255);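 note: hits reduce specific radioligand binding relative to DMSO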
Sequence of human Serotonin, 5-Hydroxytryptamine Receptor 7 (5HT7), HTR7 (gene 3363) (P34969 whole entry, looked up): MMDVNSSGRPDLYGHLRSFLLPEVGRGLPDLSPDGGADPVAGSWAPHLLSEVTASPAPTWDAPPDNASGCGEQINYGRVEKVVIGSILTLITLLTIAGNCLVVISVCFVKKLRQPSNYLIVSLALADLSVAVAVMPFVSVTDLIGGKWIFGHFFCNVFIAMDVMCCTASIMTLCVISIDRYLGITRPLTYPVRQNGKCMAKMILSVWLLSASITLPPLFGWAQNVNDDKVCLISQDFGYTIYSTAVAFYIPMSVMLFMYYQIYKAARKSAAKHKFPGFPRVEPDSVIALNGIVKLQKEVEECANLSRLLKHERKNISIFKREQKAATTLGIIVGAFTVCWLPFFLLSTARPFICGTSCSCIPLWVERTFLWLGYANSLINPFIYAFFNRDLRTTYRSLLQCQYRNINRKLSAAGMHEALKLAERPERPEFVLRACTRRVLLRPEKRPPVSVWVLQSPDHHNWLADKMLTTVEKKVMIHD
Procedure, shortened: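 Filter-bound radioactivity counted after 1 h, with loss of specific radioligand binding fitted against DMSO. Membrane protein came from CHO cells expressing human 5HT7. Chemicals were tested first at 25 uM in duplicate, then in concentration series if active.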

[11] = target: human Adenosine A2a Receptor (AdoRA2a), ADORA2A (gene 135) (UniProt P29274); experiment: NVS_GPCR_hAdoRA2a: NovaScreen (NVS) G Protein-Coupled Receptor Assay for human Adenosine A2a Receptor (AdoRA2a) (AID 2283256)
Sequence of human Adenosine A2a Receptor (AdoRA2a), ADORA2A (gene 135) (P29274 whole entry, looked up): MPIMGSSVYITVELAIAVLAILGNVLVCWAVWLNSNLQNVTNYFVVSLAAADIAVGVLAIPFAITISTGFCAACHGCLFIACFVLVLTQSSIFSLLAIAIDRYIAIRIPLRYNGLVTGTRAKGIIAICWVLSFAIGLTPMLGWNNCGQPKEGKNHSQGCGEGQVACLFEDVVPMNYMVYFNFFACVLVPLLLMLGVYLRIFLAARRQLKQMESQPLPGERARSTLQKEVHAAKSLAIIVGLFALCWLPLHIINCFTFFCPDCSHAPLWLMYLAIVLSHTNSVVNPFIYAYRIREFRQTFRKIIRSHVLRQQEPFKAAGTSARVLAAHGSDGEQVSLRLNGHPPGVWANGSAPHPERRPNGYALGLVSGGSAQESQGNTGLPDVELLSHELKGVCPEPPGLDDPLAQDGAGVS
Procedure, shortened: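 HEK293-derived receptor preparation, radioligand displacement, 1.5 h, filtration + scintillation read. Loss of bound signal scored vs DMSO. Single-point 25 uM in duplicate first, then concentration-response for actives.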

[12] = target: rat Acetylcholinesterase (AChE), Ache (gene 83817) (UniProt P37136); experiment: NVS_ENZ_rAChE: NovaScreen (NVS) Enzymatic Assay for rat Acetylcholinesterase (AChE) (AID 2283233)
Sequence of rat Acetylcholinesterase (AChE), Ache (gene 83817) (P37136 whole entry, looked up): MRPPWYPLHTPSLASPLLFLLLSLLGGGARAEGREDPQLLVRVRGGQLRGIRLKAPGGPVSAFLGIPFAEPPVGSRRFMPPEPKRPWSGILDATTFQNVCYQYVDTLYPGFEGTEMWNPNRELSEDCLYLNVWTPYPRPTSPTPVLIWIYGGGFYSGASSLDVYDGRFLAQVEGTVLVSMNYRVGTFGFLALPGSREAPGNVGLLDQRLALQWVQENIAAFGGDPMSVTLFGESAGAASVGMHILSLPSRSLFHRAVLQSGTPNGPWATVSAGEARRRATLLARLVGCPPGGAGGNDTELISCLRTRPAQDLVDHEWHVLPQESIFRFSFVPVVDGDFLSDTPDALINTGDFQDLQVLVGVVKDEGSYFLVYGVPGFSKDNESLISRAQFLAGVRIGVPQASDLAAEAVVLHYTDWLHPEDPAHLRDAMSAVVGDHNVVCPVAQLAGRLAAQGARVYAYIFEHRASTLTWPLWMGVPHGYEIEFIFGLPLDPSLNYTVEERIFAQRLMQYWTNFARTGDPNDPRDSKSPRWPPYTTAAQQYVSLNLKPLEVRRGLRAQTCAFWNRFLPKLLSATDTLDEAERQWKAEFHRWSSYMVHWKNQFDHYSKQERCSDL
Procedure, shortened: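 Compounds first screened at 25 uM in duplicate, then those passing threshold tested in concentration series up to 50 uM, against AChE from rat brain membranes. Enzyme activity read by absorbance at 0.33 h; inhibition scored versus DMSO.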

[13] = target: bovine Dopamine Receptor (DR), Non-selective Binding, DRD1 (gene 281125) (UniProt Q95136); experiment: NVS_GPCR_bDR_NonSelective: NovaScreen (NVS) G Protein-Coupled Receptor Assay for bovine Dopamine Receptor (DR), Non-selective Binding (AID 2283241)
Procedure, shortened: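 Filter-based radioligand binding with bovine striatal membrane, incubated 1 h; DMSO as negative baseline. Initial duplicate single-point test at 25 uM preceded concentration series for actives.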

[14] = system: guinea pig Leukotriene B4 Receptor (LTB4), gene 100379538; experiment: NVS_GPCR_gLTB4: NovaScreen (NVS) G Protein-Coupled Receptor Assay for guinea pig Leukotriene B4 Receptor (LTB4) (AID 2283247)
Procedure, shortened: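 Membranes from guinea pig spleen incubated 2 h with radioligand and compound; bound counts measured by filtration and scintillation. Screened first at 25 uM in duplicate, then actives titrated to a 50 uM top concentration relative to DMSO.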

[15] = system: bovine Angiotensin II Receptor Type 2 (AT2), gene 407157; experiment: NVS_GPCR_bAT2: NovaScreen (NVS) G Protein-Coupled Receptor Assay for bovine Angiotensin II Receptor Type 2 (AT2) (AID 2283240)
Procedure, shortened: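 Radioligand displacement on bovine cerebellar membranes, 1 hour incubation, filter-based scintillation counting; loss of signal vs DMSO. Duplicate single-point screen at 25 uM, then concentration-response to 50 uM maximum.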

[16] = NVS_GPCR_bNPY_NonSelective: NovaScreen (NVS) G Protein-Coupled Receptor Assay for bovine Neuropeptide Y (NPY) Receptor, Non-selective Binding (AID 2283245)
Procedure, shortened: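 Displacement of radioligand from bovine hippocampal membrane receptors, read by filtration and scintillation counting after 1 hour. Concentration-response to a top of 50 uM followed a 25 uM duplicate primary screen. Loss of signal versus DMSO.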

[17] = target: human Serotonin, 5-Hydroxytryptamine Receptor 6 (5HT6), HTR6 (gene 3362) (UniProt P50406); experiment: NVS_GPCR_h5HT6: NovaScreen (NVS) G Protein-Coupled Receptor Assay for human Serotonin, 5-Hydroxytryptamine Receptor 6 (5HT6) (AID 2283253)
Sequence of human Serotonin, 5-Hydroxytryptamine Receptor 6 (5HT6), HTR6 (gene 3362) (P50406 whole entry, looked up): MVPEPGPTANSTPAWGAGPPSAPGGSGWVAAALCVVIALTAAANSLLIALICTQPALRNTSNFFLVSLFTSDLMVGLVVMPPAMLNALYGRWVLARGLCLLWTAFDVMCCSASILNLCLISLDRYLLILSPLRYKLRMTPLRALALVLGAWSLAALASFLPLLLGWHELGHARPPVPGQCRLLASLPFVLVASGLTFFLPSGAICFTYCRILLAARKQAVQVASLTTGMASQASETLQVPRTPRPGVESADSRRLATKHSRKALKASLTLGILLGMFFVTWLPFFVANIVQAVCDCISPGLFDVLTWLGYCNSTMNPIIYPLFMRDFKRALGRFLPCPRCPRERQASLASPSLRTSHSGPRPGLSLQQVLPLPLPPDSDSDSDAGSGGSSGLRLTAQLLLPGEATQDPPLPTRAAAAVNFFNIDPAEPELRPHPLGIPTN
Procedure, shortened: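 Filter scintillation counting of radioligand displacement from HEK293-expressed 5HT6, 1 hour post-dose, with loss of signal relative to DMSO. Single 25 uM duplicates first, with concentration series for confirmation.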

[18] = target: rat Catechol-O-Methyl Transferase (COMT), Comt (gene 24267) (UniProt P22734); experiment: NVS_ENZ_rCOMT: NovaScreen (NVS) Enzymatic Assay for rat Catechol-O-Methyl Transferase (COMT) (AID 2283235)
Procedure, shortened: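 Rat dorsal striatum extract served as COMT source; product quantified by HPLC/spectrophotometry, read at 0 h after dosing. Primary single-concentration screen at 25 uM, followed by concentration series to a 50 uM maximum.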

[19] = target: rat Monoamine Oxidase, MAO-B, Central (MAOBC), Maob (gene 25750) (UniProt P19643); experiment: NVS_ENZ_rMAOBC: NovaScreen (NVS) Enzymatic Assay for rat Monoamine Oxidase, MAO-B, Central (MAOBC) (AID 2283238)
Procedure, shortened: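 Cell-free radiometric assay, rat brain lysate. Read-out: scintillation counts, 1.17 h post-dosing. Screen 25 uM in duplicate; actives (e.g. ≥30% inhibition) then singleton concentration-response, max 50 uM. Activity loss fitted relative to DMSO.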

For [2H]C1([2H])[n+]2ccccc2-c2cccc[n+]2C1([2H])[2H], which outcome [1] is on record?
Its outcome is “inactive”.

What about the outcome [2] of the same compound?
The outcome was “inactive”.

Which results are given for Oc1ccc(Cl)cc1Cc1ccccc1?
AC50 [3]: 38.2 µM (active); outcome [3]: inactive; AC50 [4]: 36.2 µM (active) and 38.3 µM (active); AC50 [5]: 13.6 µM (active); AC50 [6]: 17.3 µM (active) and 25.2 µM (active); outcome [6]: inactive; AC50 [7]: 6.93 µM (active); outcome [7]: inactive; AC50 [8]: 25.2 µM (active) [middle of 6 runs]; AC50 [9]: 16.1 µM (active) [middle of 6 runs]; AC50 [10]: 20.8 µM (active) [middle of 5 runs]; AC50 [11]: 25.2 µM (active) and 15.1 µM (active)

With CC1(C)C(C=C(Cl)Cl)C1C(=O)OC(C#N)c1ccc(F)c(Oc2ccccc2)c1 (centres undefined) as the compound, how does the outcome [10] read?
The outcome was “inactive”.

For COc1cc(OC)nc(NC(=O)NS(=O)(=O)c2cc(NC=O)ccc2C(=O)N(C)C)n1, which outcome [1] is on record?
The outcome was “inactive”.

With CNC(=O)Oc1ccccc1OC(C)C as the compound, how does the AC50 [12] read?
The AC50 was 5.05 µM (active).

What about the outcome [1] of the same compound?
The outcome was “inactive”.

What does the source list for O=C(Nc1ccccc1)Nc1cnns1?
outcome [12]: inactive; outcome [13]: inactive; AC50 [6]: 5.16 µM (active); AC50 [14]: 25 µM (active); AC50 [8]: 3.88 µM (active); outcome [10]: inactive; outcome [11]: inactive

With CC[C@H](C)[C@H]1O[C@]2(C=C[C@@H]1C)C[C@@H]1C[C@@H](C/C=C(\C)[C@@H](O[C@H]3C[C@H](OC)[C@@H](O[C@H]4C[C@H](OC)[C@@H](O)[C@H](C)O4)[C@H](C)O3)[C@@H](C)/C=C/C=C3\CO[C@@H]4[C@H](O)C(C)=C[C@@H](C(=O)O1)[C@]34O)O2 (tested in a mixture with another compound) as the compound, how does the outcome [15] read?
Its outcome is “inactive”.

And the outcome [16]?
The outcome was “inactive”.

And the AC50 [7]?
The AC50 was 25 µM (active).

What about the AC50 [8] of the same compound?
Its AC50 is 3.1 µM (active).

And the AC50 [10]?
Its AC50 is 6.77 µM (active).

With O=S(=O)(O)C(F)(F)C(F)(F)C(F)(F)C(F)(F)C(F)(F)C(F)(F)C(F)(F)C(F)(F)F as the compound, how does the outcome [4] read?
Its outcome is “inactive”.

And the AC50 [14]?
The AC50 was 13.1 µM (active) [middle of 4 runs].

What about the outcome [14] of the same compound?
Its outcome is “inactive”.

What about the AC50 [7] of the same compound?
The AC50 was 24 µM (active) [middle of 4 runs].

What about the outcome [7] of the same compound?
Its outcome is “inactive”.

And the AC50 [8]?
Its AC50 is 35.1 µM (active) and 11.6 µM (active) and 33.8 µM (active).

What about the outcome [8] of the same compound?
Its outcome is “inactive”.

And the AC50 [17]?
The AC50 was 32.7 µM (active) and 42.8 µM (active).

And the AC50 [10]?
The AC50 was 6.51 µM (active) and 25 µM (active) and 24 µM (active).

What about the AC50 [11] of the same compound?
Its AC50 is 6.28 µM (active) [middle of 5 runs].

For CC(C)OC(=O)Nc1cccc(Cl)c1, which outcome [18] is on record?
The outcome was “inactive”.

And the outcome [19]?
Its outcome is “inactive”.

Which outcome [1] does the source give for Cc1[nH]c(=O)n(C(C)(C)C)c(=O)c1Cl here?
The outcome was “inactive”.

With COC(=O)c1ccccc1CS(=O)(=O)NC(=O)Nc1nc(OC)cc(OC)n1 as the compound, how does the AC50 [6] read?
The AC50 was 25 µM (active).

With CC(C)(C)C(O)C(Oc1ccc(Cl)cc1)n1cncn1 (centres undefined) as the compound, how does the outcome [4] read?
The outcome was “inactive”.

For CNC(=O)Oc1cccc(N=CN(C)C)c1, which AC50 [12] is on record?
The AC50 was 12 µM (active).

And the outcome [3]?
The outcome was “inactive”.

And the outcome [6]?
Its outcome is “inactive”.

With O=C(O)COc1ccc(Cl)cc1Cl as the compound, how does the outcome [18] read?
The outcome was “inactive”.
